Reference: PubChem BioAssay (NCI)
About 79,000 compounds went through this panel and 15% of them were active in at least one assay; those are over-represented in the sample as a whole. Activity calls are given as the source filed them. No stated cut-off is given here; in the data, active means growth inhibition above about 70%; inactive means the rest.

Assay: NCI Yeast Anticancer Drug Screen. Data for the mlh1 rad18 strain (AID 175)
Conditions: S. cerevisiae mlh1 rad18 strain growth inhibition; at 50.0 µM; active compounds read high
Experimental: Growth inhibition of yeast strains with defined genetic alterations is measured as a screen for potential anti-cancer activity. Selected strains with alterations in DNA damage repair or cell cycle control were exposed to compounds and growth inhibition was measured relative to vehicle treated controls. The strain used in this assay is mlh1 rad18

Compound | growth inhibition
N#CC1OC1c1cccnc1 (stereo not given) | -16.1% (inactive)
COc1ccc(CC(N)c2nn[nH]n2)cc1 (stereo not given) | -1.75% (inactive)
CC1CN1P(=O)(N1CCc2ccccc21)N1CC1C (stereo not given) | 0.85% (inactive)
C/C=C(/C)C(=O)O[C@H]1CCN2CC=C(COC(=O)[C@@](O)([C@H](C)OC)C(C)(C)O)[C@H]12 | -44.2% (inactive)
CNC(=O)O/N=C(\SC)C(=O)N(C)C | -1.05% (inactive)
CO[C@H]1C[C@H](O[C@H]2CC[C@@]3(C)[C@H](CC[C@@H]4[C@@H]3CC[C@]3(C)[C@@H](C5=CC(=O)OC5)CC[C@]43O)C2)O[C@H](C)[C@H]1O | -49% (inactive)
O=CNC(CSC(c1ccccc1)c1ccccc1)C(=O)O (stereo not given) | 4.4% (inactive)
CCOP(=O)(O)OCC | -49.9% (inactive)
O=S(c1ccc(Cl)cc1)c1ccc(Cl)cc1 | 19.1% (inactive)
CC1=CP(=O)(OC(C)C)CC(C)=C1Cl (stereo not given) | 20.8% (inactive)
O=c1[nH]cc([N+](=O)[O-])cc1[N+](=O)[O-] | 0.5% (inactive)
O=C(CCC1CCCCN1)Nc1ccc2c(c1)C(=O)c1ccc(NC(=O)CCN3CCCCC3)cc1C2=O (stereo not given) | 6.8% (inactive)
CC(SC(C)C(=O)N/N=C/c1ccc(N(CCCl)CCCl)cc1)C(=O)N/N=C\c1ccc(N(CCCl)CCCl)cc1 (stereo not given) | 26.1% (inactive)
CC(=O)OC(C)(C)/C=C/C(=O)[C@](C)(O)[C@H]1[C@H](O)C[C@@]2(C)[C@@H]3CC=C4[C@@H](C=C(O)C(=O)C4(C)C)[C@]3(C)C(=O)C[C@]12C | -16.1% (inactive)
C=CCNCC(O)c1ccccc1 (stereo not given) | 4.6% (inactive)
N#Cc1ccc([N+](=O)[O-])cc1 | -43.9% (inactive)
CC(NC(=O)c1ccccc1)N(C)[N+](=O)[O-] (stereo not given) | -5.55% (inactive)
O=C(O)C(F)F | -3.15% (inactive)
CN1CCC(O)(c2ccccc2)C(O)C1 (stereo not given) | 39.2% (inactive)
COc1nc(N2CCNCC2)nc2c1CCCC2 | -0.45% (inactive)

Compound | growth inhibition
CCCC(=O)OC1C(c2ccc(=O)oc2)C2(C)CCC3C(CCC4CC(OC(C)=O)CCC43C)C23OC13 (stereo not given) | 0.2% (inactive)
O=C(O)c1cc([N+](=O)[O-])cc([N+](=O)[O-])c1 | 43.2% (inactive)
CC(C)=NNC1=NC(C)(C)P(=O)(N2CCCC2C(=O)O)S1 (stereo not given) | -9.2% (inactive)
NC(=O)C[N+](=O)[O-] | -2.2% (inactive)
COC(=O)C1=C(O)C(C(=O)OC)C2/C(=[N+](/[O-])O)c3c(cc([N+](=O)[O-])cc3[N+](=O)[O-])C1C2[N+](=O)[O-] (stereo not given) | 90.7% (active)
Oc1ccc(O)c(Br)c1 | 29.4% (inactive)
Cc1ccc([Se][Se]c2ccc(C)cc2)cc1 | 43% (inactive)
Clc1cccc(Cl)c1NC1=NCCS1 | 6.45% (inactive)
O=C(Cc1nc2ccccc2c(=O)n1-c1c(Cl)cccc1Cl)c1ccncc1 | 18.9% (inactive)
CC(C)c1cc2c(cc1O)C1(C)CCCC(C)(C)C1=CC2=O (stereo not given) | -13.1% (inactive)
CC1(Cl)C(=O)NC(=O)NC1O (stereo not given) | 19.1% (inactive)
ClC1=C(Cl)C2(Cl)C3C4CC(C5OC45)C3C1(Cl)C2(Cl)Cl (stereo not given) | -6.8% (inactive)
CP1(=O)CC23CCCCC2(C1)O3 (stereo not given) | -7.9% (inactive)
Cc1ccc(S(=O)(=O)Nc2cc(C)cc(CCN)c2C)cc1 | -10.1% (inactive)
Nc1ccc(C(=O)O)cc1[As](O)O | -17.8% (inactive)
C[Si]1(C)CCCC2(C1)C(=O)NC(=O)NC2=O | -41.5% (inactive)
COc1c2occc2c(CCl)c2ccc(=O)oc12 | 28.1% (inactive)
CC(=O)OC1CCC2(C)C(CCC3C2CCC2(C)C3CC(CC(=O)O)C2OC(C)=O)C1 (stereo not given) | 24% (inactive)
Nc1nc(-c2ccccc2)c[se]1 | 31.4% (inactive)
CCN1CCc2cc(OC)c(OC)cc2C1 | 3.5% (inactive)
